# Assay outcomes deposited in PubChem BioAssay by The Scripps Research Institute Molecular Screening Center.
# hgDAF12 agonist: agonists of H. glycines DAF-12 nuclear receptor; HEK293 GAL4-hgDAF12 UAS-luciferase reporter, agonist luminescence; normalized to butyrate control; activation, % at 6.8 µM; actives 1.8% (n = 370,000);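 active means activation above a cutoff set at the mean of all screened compounds plus 3 SD, cut at about 10% in these data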;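 further: 0% = DMSO wells and 100% = sodium butyrate wells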
# DAX1 inh-1: DAX1 (NR0B1) inhibition, primary screen; inhibition, % at 6.8 µM; actives 1.1% (n = 370,000); HEK293T StAR-luciferase reporter, SF-1/DAX-1 repression relief;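 active means inhibition above the mean over all tested compounds plus 3 SD, cut at about 3.6% in these data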;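 further: 0% = DAX-1 cells with DMSO and 100% = cells lacking DAX-1 with DMSO; higher inhibition means more luminescence from relief of DAX-1 repression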
# DAX1 inh-2: inhibits human nuclear receptor DAX1; P51843; HEK293 Gal4-DAX1 luciferase reporter, luminescence; inhibition, % at 6.75 µM; actives 0.99% (n = 340,000);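 active means inhibition above the mean over all tested compounds plus 3 SD, cut at about 4.2% in these data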;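 further: 0% = DAX1-transfected cells with DMSO and 100% = empty-vector control cells with DMSO; inhibition shows as a rise in luminescence from relieved DAX1 repression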
# Target sequence (P51843 207-470 limits assumed): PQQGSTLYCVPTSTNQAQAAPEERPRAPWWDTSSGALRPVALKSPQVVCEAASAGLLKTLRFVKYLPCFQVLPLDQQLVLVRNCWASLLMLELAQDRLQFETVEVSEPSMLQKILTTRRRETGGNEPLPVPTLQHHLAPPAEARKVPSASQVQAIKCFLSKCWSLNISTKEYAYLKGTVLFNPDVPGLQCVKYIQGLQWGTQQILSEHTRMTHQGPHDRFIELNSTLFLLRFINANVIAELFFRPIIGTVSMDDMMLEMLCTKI
# ssDAF-12 act: activators of S. stercoralis DAF-12 nuclear receptor. activation, % at 6.8 µM. HEK293 ssDAF-12/GRIP1 lit1-tk-luc reporter, luminescence; % of 3 µM dafachronic acid response. actives 1% (n = 370,000);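 active means activation above the mean over all tested compounds plus 3 SD, cut at about 0.9% in these data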;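 further: 0% = DMSO-only wells and 100% = 3 µM delta7-dafachronic acid wells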
# hcDAF12 agonist: activators of H. contortus DAF-12 nuclear receptor | activation, % at 6.8 µM | actives 1.4% (n = 370,000) | HEK293 hcDAF-12 lit1-tk-luc reporter, luminescence; 0% DMSO, 100% Δ7-dafachronic acid;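 active means activation above the mean of all tested compounds plus 3 SD, cut at about 5.5% in these data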;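 further: 100% = response to 3 µM Δ7-dafachronic acid high control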
# Starred values were filed as active, the others as inactive; / = no result shown. The list is not random: actives were taken first. Their share in the collection is about 4.1%.
SMILES,hgDAF12 agonist,DAX1 inh-1,DAX1 inh-2,ssDAF-12 act,hcDAF12 agonist
O=C1C=CC(=O)N1CCNc1ncc(C(F)(F)F)cc1Cl,-5.8,-1.5,-1.6,-1.2,-4.0
O=C(Nc1ccc2c(c1)OCO2)N1CCC(c2nc3ccc(Cl)cc3[nH]2)CC1,0.0,-1.3,/,-0.7,-1.9
Cc1[nH]c2ccccc2c1Cc1n[nH]c(=S)n1C,1.1,-0.5,1.3,-0.7,0.6
O=C1/C(=C/c2ccco2)CCc2ccccc21,9.3,0.9,1.3,-0.5,6.2*
C[C@@H]1[C@@H](O)C[C@@]2(C[C@H](O)c3ccccc3O2)O[C@H]1c1ccccc1,-0.8,-0.1,/,-0.9,0.3
Cc1ccc(C)c(NC(=S)Nc2ncccc2C)c1,11.7*,1.9,1.0,0.2,1.6
O=C(CSc1nnc(-c2ccccc2)n1-c1ccccc1)NN=Cc1ccc(-c2ccccc2)cc1,4.8,-1.2,/,-1.1,-1.0
COc1ccc(/C=C2\Oc3cc(OCC(=O)N4CCC[C@H]4C(=O)O)ccc3C2=O)c(OC)c1,/,/,6.7*,/,/
Cn1c(=O)n(C)c2cc(/C=N/NC(=O)c3ccc(Cl)cc3)ccc21,0.8,-0.5,4.6*,-1.2,0.5
Cn1c(Cc2c[nH]c3ccccc23)n[nH]c1=S,1.2,0.7,0.8,1.0*,4.1
COc1ccccc1C(=O)N/N=C/c1ccc2c(c1)OCO2,8.1,0.8,1.4,-1.0,0.5
CCOC(=O)C1CCN(C(=O)CSc2ccc(Cl)cc2)CC1,1.9,-0.2,0.5,-1.4,-1.5
CC[C@H]1/C(=C/c2ccccc2)N2C(=O)C[C@H](c3ccccc3)N=C2N1C,-2.2,/,/,-1.7,2.3
O=C(Nc1nc(-c2ccc(F)cc2)cs1)C1CCN(C(=O)c2ccc(F)cc2)CC1,-8.4,-7.7,-4.0,-1.6,-3.9
Cc1ccsc1/C=N\NC(=O)c1cc(C(C)(C)C)[nH]n1,10.8*,2.5,2.4,-0.7,2.4
COc1cc2ccccc2cc1C(=O)Nc1ccc(O)cc1,7.2,1.9,4.4*,1.4*,4.5
COc1ccccc1NS(=O)(=O)c1cccc(NC(=O)Nc2ccccc2)c1,-1.4,-1.4,-2.3,-1.8,-3.8
O=C(NC1CCCc2ccccc21)C1CCCC1 (centres undefined),-2.5,-0.3,-0.7,-1.4,-0.1
O=C(Nc1sc2c(c1CN1CCOCC1)CCC2)c1ccc(F)cc1,3.4,0.5,-1.3,-1.4,5.9*
COC(=O)c1cc(NC(=O)/C=C/c2ccccc2)ccc1O,11.4*,0.9,/,-1.2,0.7
O=S(=O)(c1ccccc1)N1CCN(CC2CC3C=CC2C3)CC1 (centres undefined),-1.3,0.3,-1.0,-2.0,-0.5
O=C1c2nc3ccccn3c2C(=O)N1Cc1ccccc1,2.3,0.5,0.3,1.4*,0.6
CCC[C@H]1[C@@H](OC(=O)NCc2cccnc2)CC[C@@]23CCCN2C(=O)CCC[C@@H]13,-0.9,/,/,-0.4,-2.6
Cc1csc(SCC(=O)Nc2nccs2)n1,1.5,0.7,1.1,-0.4,0.9
CC(C)(C)c1ccc(-c2nnc(SCC(=O)Nc3ccccc3-c3ccccc3)n2Cc2ccco2)cc1,-2.4,-0.3,/,-2.0,-1.2
SMILES,hgDAF12 agonist,DAX1 inh-1,DAX1 inh-2,ssDAF-12 act,hcDAF12 agonist
CC(OC(=O)c1ccc2c(c1)C(=O)N(Cc1ccncc1)C2=O)C(=O)Nc1cccc(Cl)c1Cl (centres undefined),-1.1,0.2,0.9,-1.3,2.8
Fc1ccc(C2CC(c3ccco3)=Nc3ccccc3S2)cc1 (centres undefined),1.0,-0.9,7.0*,-0.5,1.9
COC(=O)[C@]12C[C@H](CC(=O)N3CCN(C(=O)C4CC4)CC3)C(=O)N(Cc3ccc4c(c3)OCO4)C1=C[C@H](COCc1ccccc1)O[C@@H]2C,-0.3,-0.8,/,-1.0,-2.0
Cc1csc(SCC(=O)Nc2oc(C)c3c(C)n[nH]c(=O)c23)n1,4.7,0.0,-0.2,-0.7,2.0
COc1ccc(OC)c(C(=O)c2coc3ccc(OC(C)=O)cc23)c1,-1.9,-0.5,0.2,-0.8,-1.4
Cc1cccn2cc(CCNC(=O)c3ccc(Br)o3)nc12,4.6,0.7,1.4,1.3*,6.0*
Cn1c(SCc2ccccc2Cl)nc2c1c(=O)[nH]c(=O)n2C,2.4,0.1,-1.6,1.5*,-1.3
CC1CCc2c(sc(/N=C/N(C)C)c2C#N)C1 (centres undefined),6.0,-0.1,4.7*,-0.6,1.2
COc1cccc(CNS(=O)(=O)c2cc3c(cc2Br)CC(C)N3C(C)=O)c1 (centres undefined),0.4,0.3,/,-1.6,-1.8
Cc1cc(C)cc(N(CC(=O)NC2CCC(C)CC2)S(=O)(=O)c2ccc(Br)s2)c1 (centres undefined),0.9,0.1,/,-0.3,-0.3
O=C(NC(=S)NC1CCCCCC1)c1cncc(Br)c1,11.1*,1.9,0.6,-0.8,1.8
Cn1cc(/C=C(\NC(=O)c2ccccc2)C(=O)NCCCN2CCOCC2)c2ccccc21,-0.5,-0.6,-0.1,1.3*,1.5
CCCC(=O)Nc1cccc(-c2nc3ccccc3o2)c1,-0.4,0.0,-0.2,-1.4,-1.2
C[C@@H]1OC(C2CCCCC2)N(C)[C@H]2C[C@H]3c4[nH]c5cccc(-c6ccccc6)c5c4CCN3C[C@@H]12 (some centres undefined),0.0,-1.2,/,-0.5,-0.3
O=C(c1ccccc1)c1ncc(C(F)(F)F)cc1Cl,2.4,-0.1,0.4,-1.1,-0.9
COc1ccc(Oc2ccc(/C=N/NC(=O)c3cccnc3)cc2[N+](=O)[O-])cc1,1.7,-0.3,4.6*,-1.6,-2.3
Brc1ccc(-c2csc(-c3c[nH]c4ccccc34)n2)cc1,7.0,1.4,1.7,-0.1,4.0
CC(=O)c1c(C)[nH]c(C(=O)COC(=O)C2CC2)c1C,-2.0,0.3,1.3,-0.9,-1.1
COC(=O)N1Cc2ccnnc2CC1c1ccccc1-c1ccccc1 (centres undefined),-4.2,0.0,/,-1.2,0.1
CCOC(=O)/C=C(\C)N1N=C(c2ccccc2)CC1c1ccccc1 (centres undefined),9.7,2.4,2.5,0.0,6.7*
COc1cccc(-c2ccc(C#N)c(SCC(=O)NCCc3ccccc3)n2)c1,0.0,0.2,0.7,1.0*,-1.4
COc1ccc(CNC(=O)C2CC(C)=C(C)CC2C(=O)O)cc1OC (centres undefined),1.4,0.6,4.5*,-0.1,-1.3
CC1CCCC(C)N1C(=O)CSc1nc2ccccc2s1 (centres undefined),7.2,0.8,5.0*,-0.2,2.9
CC(=O)N1CCCN(C(=O)C2CCN(c3ncnc4c3sc3cccc(F)c34)CC2)CC1,2.1,-1.5,/,-1.6,0.5
COc1ccc(/C=N/NC(=O)c2ccccc2O)cc1CN1CCOCC1,5.7,-0.4,-1.0,-0.4,6.0*
COc1ccc(C)cc1N(C(=O)COc1ccccc1)c1nc2ccccc2s1,4.5,0.6,2.5,0.5,6.2*
